Consider 18 sequences from the OligoGym collection.
Note: reference of the scale not given here.

For the first experiment, the target named is MRPL14. Put plainly: pooled miR-30 sensor sort-seq; sequence = guide strand. Particulars: shRNA.
For the sequence TCATCTTCTGAATCGCACTCAG, the sensor-assay potency score (higher = more potent) is -0.0883.

TTGCCCACTCCATTCTTCTTAT: the sensor-assay potency score (higher = more potent) was -0.852.

TTGTCCACCACTCGTACCCGCG came in with a sensor-assay potency score (higher = more potent) of -1.02.

As for TTCTTATAGACATGGATGCAGC, the sensor-assay potency score (higher = more potent) is -1.01.

Sequence TTAATTCGTGTCCCCACAGGGT had a sensor-assay potency score (higher = more potent) of -1.22.

The sequence TTGTTGGAGTCGAATCTGGGGG showed a sensor-assay potency score (higher = more potent) of -0.711.

A further experiment addresses MRPL21. The experiment is described as above. Particulars: shRNA.
TTATCCGGAGGACAGTCTGCGG gave a sensor-assay potency score (higher = more potent) of -1.53.

In turn, TTTTAGGAACATATCCTGGTAG displayed a sensor-assay potency score (higher = more potent) of 0.0621.

Consider AATTGAACCTTCGAGAAGCAGA, for which the sensor-assay potency score (higher = more potent) was -0.954.

For the sequence TTCATTTCCAATTAAGATCAGG, the sensor-assay potency score (higher = more potent) is -0.523.

For the sequence TTGAAGTTTTTCCTTTTCCTGA, the sensor-assay potency score (higher = more potent) was -0.489.

As for TATCCGGAGGACAGTCTGCGGG, the sensor-assay potency score (higher = more potent) is -1.15.

As for TTCTACTCGAACAAGATCCTTT, the sensor-assay potency score (higher = more potent) worked out at 0.318.

Take TTTAGGAACATATCCTGGTAGA: the sensor-assay potency score (higher = more potent) was -0.392.

TTCTTCTTGAAGTTTTTCCTTT came in with a sensor-assay potency score (higher = more potent) of -0.465.

In the case of TCTGTGAATTGAACCTTCGAGA, the sensor-assay potency score (higher = more potent) was -0.658.

Regarding TCGAACAAGATCCTTTCCGAGG, the sensor-assay potency score (higher = more potent) was -1.49.

As to TATCCTGGTAGATATGAAGTGC, the sensor-assay potency score (higher = more potent) is -0.473.
